# Compound activity (PubChem)
# An excerpt weighted towards active compounds, which were near 31% of everything screened.
# CYP2C19 act – increases human CYP2C19 enzyme activity. activation factor at 5 µM. P33261. 96,000 tested, under 10 active. recombinant CYP2C19, luciferin-H EGE luminescence; hits give high values; 0 = fully inhibited enzyme, 1 = untreated enzyme;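 active = activation factor of at least 2 at 5 µM in the primary screen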;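 note: 0 = wells with 2.5 mM tranylcypromine and 1 = vehicle-only wells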
# CYP2C19 inh – blocks human cytochrome P450 2C19. P33261. CYP2C19 Supersomes, luciferin-H EGE luminescence, 30 min. inhibition, % at 5 µM. 96,000 compounds, 21% hits;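 active = CYP2C19 inhibition above a set limit at 5 µM in the primary screen, cut at about 50% in these data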;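 note: plate controls were negative control wells for no effect and 2.5 mM tranylcypromine positive control for full effect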
# CYP2C9 activ – activators of human CYP2C9. 96,000 compounds, 1.4% hits. activation factor at 5 µM. P11712. recombinant CYP2C9, luciferin-H conversion, luminescence; hits give high values; factor 1 = untreated enzyme, 0 = blocked;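 active = activation factor of 2 or more for CYP2C9 at a 5 µM dose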;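 note: 0 = sulfaphenazole-blocked wells and 1 = vehicle-only wells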
# PLAP act – activators of human placental alkaline phosphatase; AID 696; purified PLAP enzyme, luminescent substrate read-out; hits give high values; P05187; 96,000 compounds, 1.2% hits; activation fold at 20 µM; in the data active = activation fold above about 2
# Target sequence (P05187 whole entry, looked up): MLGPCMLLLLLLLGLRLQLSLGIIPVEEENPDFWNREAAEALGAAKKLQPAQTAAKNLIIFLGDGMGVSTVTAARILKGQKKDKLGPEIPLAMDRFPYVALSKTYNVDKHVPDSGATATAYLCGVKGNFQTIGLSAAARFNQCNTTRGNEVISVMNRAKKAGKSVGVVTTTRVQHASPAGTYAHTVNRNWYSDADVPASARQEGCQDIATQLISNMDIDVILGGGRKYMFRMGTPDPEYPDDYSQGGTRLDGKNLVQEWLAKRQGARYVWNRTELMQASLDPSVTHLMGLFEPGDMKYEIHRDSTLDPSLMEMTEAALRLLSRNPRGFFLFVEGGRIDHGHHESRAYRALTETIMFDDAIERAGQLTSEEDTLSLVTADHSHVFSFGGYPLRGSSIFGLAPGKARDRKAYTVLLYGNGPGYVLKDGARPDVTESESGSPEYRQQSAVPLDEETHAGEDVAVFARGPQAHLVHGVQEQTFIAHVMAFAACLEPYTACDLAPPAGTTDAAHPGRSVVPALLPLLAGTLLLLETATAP
# CYP2C9 inh – inhibitors of human CYP2C9 | inhibition, % at 5 µM | 96,000 compounds, 20% hits | CYP2C9 Supersomes, luciferin-H conversion, luminescence | P11712;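 active = blocking of liver enzyme CYP2C9 beyond about 50% at 5 µM, limit read from the data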
# An asterisk follows results filed as active.
SMILES,CYP2C19 act,CYP2C19 inh,CYP2C9 activ,PLAP act,CYP2C9 inh
CC1(C)CC(NC(=O)COc2ccc3ccccc3c2)CC(C)(C)N1,0.9,14,0.8,0.9,18
Cc1cccc2cc(C(c3nnnn3Cc3ccccc3)N3CCCc4ccccc43)c(=O)[nH]c12 (stereo not given),1.1,-11,0.9,0.7,5
O=C(NC(Cc1ccccc1)c1ccc2c(c1)OCCCO2)c1ccccc1 (stereo not given),0.7,31,0.3,0.9,65*
Cc1ccc(S(=O)(=O)NC(C)(C)CSc2nncn2N)cc1,0.4,59*,1.1,1,-10
COCCOC(=O)C1=C(C)N=C2SCCC(=O)N2C1c1ccc(C(=O)OC)cc1 (stereo not given),0,98*,0.3,1.5,66*
CCOC(=O)c1sc(NC(=O)CSc2n[nH]c(-c3ccc(Cl)cc3Cl)n2)c(C#N)c1C,0.7,34,0.2,1.2,76*
COCCCNC(=O)c1ccc(NS(C)(=O)=O)cc1,1,0,0.9,1,8
Cc1cc(NC(=O)C2C3C(=O)N(Cc4ccc(Cl)cc4)C(C(=O)NC4CCCCC4)C34C=CC2(C)O4)no1 (stereo not given),1,2,1.2,1.2,-24
CCOC(=O)c1cc(CNC(=O)c2c(C)oc3c2CCCC3)c(C)o1,0.8,16,0.8,1.3,18
Cc1nc2ccccc2c(=O)n1NC(=O)c1ccc(F)cc1Cl,1,-3,0.2,0.8,81*
Cn1c(-c2ccc(-c3ccccc3)cc2)c[nH]c1=S,0.1,89*,0.4,1.1,64*
O=C(CSc1nc2c(c(=O)n1-c1ccc(Cl)cc1)SCC2)NCc1ccco1,0.7,29,0.8,0.9,23
C=CCOC(=O)C1=C(C)NC(=S)NC1/C=C/c1ccccc1 (stereo not given),0.4,60*,0.4,0.7,65*
CCOc1ccc(S(=O)(=O)N(CC(=O)N/N=C/c2ccc(-c3ccc([N+](=O)[O-])cc3)o2)c2ccccc2)cc1,0.8,20,0.4,1.1,62*
COc1cccc(-c2nc(CS(=O)(=O)CC(=O)Nc3cccc(C)c3C)c(C)o2)c1,1,1,1,0.9,1
CCCn1c(=O)c2ccccc2n2c(SCC(=O)c3cc(C)n(CCOC)c3C)nnc12,0.5,48,0.7,1,26
CCN(CC)C(C(=O)Nc1ccc(C(C)C)cc1)c1ccc2c(c1)OCO2 (stereo not given),0.9,14,0.7,1.3,29
CN(C)CCNC(=O)Cn1nc(-c2ccc(Cl)cc2)ccc1=O,0.9,8,0.9,1.1,11
c1ccc(C2=NNC(=NC3CC3)SC2)cc1,0.2,84*,0.5,1,54*
Cc1ccc2nc(SCCCCOc3ccccc3)[nH]c2c1,0.4,63*,0.3,0.8,72*
O=S(=O)(Nc1ccc2c(c1)OCCO2)c1ccc(Br)s1,0,98*,0,0.9,96*
O=c1[nH]n(CC2COC3(CCCCC3)O2)c(=O)c2ccccc12 (stereo not given),0.2,76*,0.5,1.4,47
Cc1cc(C(C)(C)C)cc(C)c1COC(=O)C1CCC(=O)N1 (stereo not given),0.4,63*,0.7,1.6,34
CCCS(=O)(=O)N1CCCC(c2nc(-c3ccc(OC)cc3)no2)C1 (stereo not given),0.7,34,0.2,0.9,82*
Cc1ccc(-n2nc3c(c2NC(=O)c2ccccc2Br)CS(=O)C3)cc1 (stereo not given),0.7,34,0.6,1.2,44
SMILES,CYP2C19 act,CYP2C19 inh,CYP2C9 activ,PLAP act,CYP2C9 inh
COc1ccc(CN2CC(C(=O)NCCCN3CCOCC3)CC2=O)cc1 (stereo not given),1,4,1,1.1,-3
CC(C)(C)NC(=O)C(c1ccco1)N(Cc1ccc(F)cc1)C(=O)c1snc(C(N)=O)c1N (stereo not given),0.3,66*,0.4,1.9,56*
CCOC(=O)c1sc(NC(=O)/C=C/c2cnn(C)c2C)c(C(=O)OC(C)C)c1C,1,-2,0.8,1.4,25
c1ccc2c(Nc3nnc(-c4ccncc4)s3)cccc2c1,0,96*,0.1,1,90*
COc1ccc(-n2nnc3c(SCC(=O)Nc4ccc5c(c4)OCCO5)ncnc32)cc1,0.9,10,0.6,0.9,40
Cc1cccc(C(=O)N2CCN(c3ccc([N+](=O)[O-])c(NCc4ccco4)c3)CC2)c1,0.2,78*,0.2,0.9,78*
O=S(=O)(NC1CC1)c1cccc(S(=O)(=O)N2CCCC2)c1,0.2,82*,0.9,1.2,5
CC(C)N(C(=O)N1CCC(c2nc(-c3ccncc3)no2)CC1)C(C)C,0.3,66*,0.7,1.5,28
Cc1cc(Cl)ccc1OCC(=O)Nc1nc(-c2cccs2)cs1,0.8,21,0.4,1.1,56*
O=C(c1ccc(Cl)cc1)N1CCN(c2cc(=O)[nH]nc2-c2ccccc2)CC1,1.1,-9,1,1.2,2
COc1ccc(C2Nc3ccccc3C(=O)N2Cc2ccco2)cc1COc1ccccc1F (stereo not given),0.1,90*,0,1.5,99*
O=C(CSc1nnc(-c2ccncc2)n1Cc1ccco1)OC1CCCCC1,0,98*,0.1,1.7,92*
CCC(=O)Nc1c(-c2cccs2)c(=O)c2ccccc2n1C,1,-1,0.9,1.1,12
COc1ccc(NS(=O)(=O)c2ccc(Br)s2)cc1OC,0,99*,0.1,1.1,87*
CC(C)CCn1c(N)c(S(=O)(=O)c2cccs2)c2nc3ccccc3nc21,0.6,39,0.2,1,85*
CCOC(=O)C1CCCN(S(=O)(=O)c2c(C)c(C)cc(C)c2C)C1 (stereo not given),0.1,87*,1.4,1.3,-35
Cn1nnnc1SCCOc1ccc(C#N)cc1,0.4,62*,1,0.8,-5
Clc1ccc(Cn2cccc2C2=NCCO2)cc1,0.3,67*,0.7,0.7,35
O=P(O)(CCc1ccncc1)CN1CCCCC1,1.1,-14,1.1,1,-15
C=CCn1c(Cc2csc(N)n2)nnc1SCC(=O)Nc1ccc(C(=O)OCC)cc1,0.7,32,0.6,1,43
COc1ccc(C2c3c(ncn(CCN4CCOCC4)c3=N)Oc3ccc4ccccc4c32)cc1OC (stereo not given),0.9,14,0.7,1.3,25
O=C1CN(C(=O)c2ccccc2F)c2ccccc2N1,0.7,30,0.9,0.8,7
Cc1cc(NC(c2ccc(Cl)cc2)c2ccc3cccnc3c2O)no1 (stereo not given),1.1,-8,1,2*,-2
O=C(Nc1ccc(Cl)c(Cl)c1)OCc1cncs1,0,99*,0,0.9,97*
CCOC(=O)N1CCN(c2ncnc3c2oc2nc(C)c4c(c23)CC(C)(C)OC4)CC1,0.9,12,0.8,1.5,24
O=C(Nc1nccs1)C(NS(=O)(=O)c1ccc(Br)s1)c1ccccc1 (stereo not given),0.6,38,0.4,1.5,62*
Cc1c(C(=O)O)oc2ccc(S(=O)(=O)NCc3ccccc3)cc12,1.3,-26,1.2,1.5,-24
CNC(=O)CSc1nnc(-c2ccco2)n1-c1ccccc1OC,0.9,12,0.9,0.9,10
COCCn1c(=O)c2c(nc3n2CCN3c2ccc(C)cc2)n(C)c1=O,1,1,1,1.2,0
